For 16 molecules, growth results are on record in PubChem BioAssay (NCI).

Holding throughout (experiment): NCI-60 one-dose screen, 48 h (100 = growth as untreated, 0 = no growth, -100 = all killed)
What all share (conditions): 10 µM unless noted

Assay [1] has as its system SR leukemia.
The subject of assay [2] is RPMI-8226 leukemia.
In assay [3] the test system is OVCAR-8 ovarian.
Assay [4] has as its system OVCAR-5 ovarian.
Assay [5] concerns OVCAR-4 ovarian.
Assay [6] deals with SK-OV-3 ovarian.
In assay [7] the test system is IGROV1 ovarian.
The subject of assay [8] is OVCAR-3 ovarian.
Assay [9] deals with HS 578T breast.
Assay [10] relates to NCI/ADR-RES ovarian.
Assay [11] concerns T-47D breast.
For assay [12], the system named is BT-549 breast.
Assay [13] concerns MDA-MB-435 melanoma.
Assay [14] deals with SW-620 colon.
Assay [15] relates to MCF7 breast.
Assay [16] has as its system HCT-116 colon.
The test system of assay [17] is HCC-2998 colon.
Assay [18] relates to KM12 colon.

Structures are written as SMILES. The panel holds about 83,000 compounds, 20% with a hit somewhere; the sample as a whole holds those more often.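 Treatment: one concentration, 48 hours, 96-well format. Scoring: percent growth, with anything below 10 considered active.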 Unmarked numbers belong to inactive results. Activity calls are given as the source filed them.

`CN(C)c1ccc2cc(-c3ccccc3F)c(N)nc2c1`: the growth is 6.09% (active) in assay [1]; 25.2% in assay [2]; 22.6% in [3]; 68.7% in [4]; 32.8% in assay [5]; 28.9% in assay [6]. The growth was 40.9% in assay [7]; 3.93% (active) in assay [8]; 28.9% in assay [9]; 1.98% (active) in [10]; 27.1% in assay [11]; 25.5% in assay [12]. The growth in assay [13] was -9.25% (active); in assay [14] it was 30%; in assay [15] it was 27%; in [16] it was 22.4%; in [17], 54.3%; in assay [18], 26%.

On to `CN(C)c1ccc(/C=C2\C=C(c3ccccc3)N(CCc3ccccc3)C2=O)cc1`, for which the growth was 23.5% in assay [1]; 93% in assay [2]; 11.7% in assay [3]; 98.7% in [4]; -11.6% (active) in assay [5]; 60.9% in [6]. The growth in assay [7] was 70.2%; in assay [8] it was 62.3%; in assay [9] it was 19.1%; in [10], 48.6%; in assay [11], 82.3%; in assay [12], 71.3%. Moreover, the growth is 95.3% in assay [13]; 61.4% in assay [14]; 60% in assay [15]; 42.2% in assay [16]; 75.5% in assay [17]; 89.8% in [18].

As for `Cc1nc(Nc2ccc(S(=O)(=O)Nc3cc(C)on3)cc2)c2ccccc2n1`, the growth in assay [1] was 111%; in assay [2], 111%; in [3], 104%; in [4] it was 101%; in assay [5], 105%; in [6], 93%. For the same molecule, the growth is 96.9% in [7]; 103% in assay [8]; 108% in assay [9]; 107% in [10]; 89.1% in assay [11]; 120% in assay [12]. In addition, the growth in assay [13] was 101%; in assay [14], 109%; in [15], 91.9%; in assay [16], 109%; in assay [17] it was 107%; in assay [18], 103%.

As for `CN(C)CCOC(=O)Nc1ccc(Cl)cc1`, the growth in assay [1] was 101%; in assay [2], 94.3%; in assay [3], 97.5%; in assay [4], 109%; in assay [5], 117%; in [6], 96.9%. Further, the growth in assay [7] is 103%; in assay [8], 106%; in assay [9], 94.7%; in [10] it was 104%; in assay [11], 101%; in assay [12], 82%. Further, the growth was 112% in assay [13]; 104% in assay [14]; 94.4% in assay [15]; 86.8% in [16]; 102% in assay [17]; 104% in [18].

Take `COc1cc(/C=C2\C=C(c3ccccc3)N(CCc3ccccc3)C2=O)cc(OC)c1OC`: the growth in assay [1] was 85.5%; in assay [2], 83.3%; in assay [3] it was 38.5%; in [4] it was 105%; in [5], 33.4%; in [6], 62.9%. Also, the growth in assay [7] was 83.1%; in [8] it was 87.7%; in assay [9], 23.2%; in [10], 66.8%; in [11], 56.9%; in assay [12], 91.3%. Further, the growth is 89.5% in assay [13]; 85.2% in [14]; 70.9% in assay [15]; 52.2% in assay [16]; 102% in assay [17]; 80.6% in [18].

`c1ccc([P+](CCCc2n(Cc3ccc4ccccc4c3)c3ccccc3[n+]2Cc2ccc3ccccc3c2)(c2ccccc2)c2ccccc2)cc1`: the growth in [1] is 30.8%; in assay [2] it was 6.9% (active); in assay [3], 70.2%; in [4] it was 60.1%; in assay [5], 74.4%; in assay [6], 84.5%. The growth was 20.8% in [7]; 75.8% in [8]; 68.6% in [9]; 83.7% in assay [10]; 56.9% in [11]; 68.1% in [12]. The growth is 25.2% in assay [13]; 35.2% in [14]; 73.9% in assay [15]; 24.2% in assay [16]; 53.9% in assay [17]; 32.2% in [18].

Take `COc1cc2nc(Nc3ccc(F)cc3)nc(N)c2cc1OC`: the growth in assay [1] was 64.2%; in [2] it was 76.8%; in assay [3] it was 93.1%; in assay [4], 99.1%; in assay [5] it was 97.7%; in assay [6], 110%. Further, the growth in [7] is 107%; in assay [8], 91.3%; in [9], 111%; in [10] it was 87.6%; in assay [11], 83.2%; in assay [12] it was 93.9%. The growth in assay [13] was 96.2%; in assay [14], 103%; in assay [15], 82.9%; in [16] it was 89.4%; in assay [17], 113%; in assay [18], 94.7%.

On to `NC(=S)c1csc(CCNC(=O)c2ccccc2)n1`, for which the growth is 107% in [1]; 102% in assay [2]; 106% in assay [3]; 117% in [4]; 91.2% in assay [5]; 101% in [6]. Further, the growth is 112% in assay [7]; 113% in assay [8]; 102% in [9]; 110% in assay [10]; 103% in assay [11]; 96.5% in [12]. Further, the growth in assay [13] was 110%; in assay [14], 105%; in assay [15] it was 90.7%; in [16] it was 97.6%; in assay [17] it was 103%; in assay [18], 109%.

In the case of `CCOC(=O)Cc1csc2nc(-c3ccccc3)nn12`, the growth in assay [1] was 98.8%; in assay [2] it was 113%; in assay [3], 98.3%; in [4], 92.9%; in assay [5] it was 105%; in assay [6], 115%. Also, the growth in assay [7] is 104%; in [8], 117%; in assay [9], 103%; in assay [10], 104%; in [11], 92.9%; in assay [12], 127%. Besides, the growth in assay [13] was 113%; in [14], 98.5%; in [15], 96.5%; in assay [16] it was 98.2%; in [17] it was 103%; in assay [18], 105%.

Consider `CC(=O)c1sc(-c2ccccc2)cc1N`, for which the growth is 88.4% in assay [1]; 98.1% in assay [2]; 92.8% in [3]; 100% in [4]; 94.2% in assay [5]; 89.6% in assay [6]. Besides, the growth in assay [7] is 105%; in assay [8] it was 103%; in [9], 89.1%; in assay [10], 105%; in assay [11] it was 83%; in assay [12] it was 101%. Also, the growth was 94.1% in assay [13]; 96.5% in assay [14]; 97.7% in assay [15]; 98.8% in assay [16]; 99.4% in assay [17]; 104% in [18].

`Cc1cnc(Nc2ccc(N3CCN(C)CC3)cc2)nc1Nc1ccc(Cl)c(NS(=O)(=O)C(C)(C)C)c1`: the growth in assay [1] was -3.93% (active); in assay [2], 5.58% (active); in assay [3] it was 21.7%; in assay [4], 19.9%; in assay [5], 27.9%; in [6] it was -6.97% (active). Further, the growth was 6.84% (active) in assay [7]; 9.51% (active) in [8]; -6.51% (active) in [9]; 21% in [10]; 39.8% in [11]; -5.14% (active) in [12]. Also, the growth in assay [13] is 31.6%; in assay [14] it was 1.76% (active); in assay [15] it was 5.84% (active); in [16] it was 8.83% (active); in [17], -48.1% (active); in [18] it was 8.8% (active).

On to `CCCCOC(=O)c1ccc(NC(=O)C(C)N2CCOCC2)cc1` (stereo not drawn), for which the growth in assay [1] was 98.1%; in assay [2], 88.1%; in [3], 95.6%; in assay [4] it was 112%; in assay [5], 124%; in assay [6], 109%. Moreover, the growth in assay [7] is 103%; in [8], 102%; in [9], 99%; in assay [10] it was 101%; in [11] it was 107%; in assay [12], 86.6%. Also, the growth in assay [13] is 113%; in assay [14] it was 101%; in assay [15] it was 106%; in assay [16] it was 77.6%; in assay [17] it was 102%; in assay [18], 109%.

Turning to `CCN(CC)c1ccc(Nc2ccc(CC(=O)c3ccccc3)cc2)cc1`, the growth in [1] was 55.3%; in [2], 49.9%; in assay [3] it was 84.8%; in assay [4], 98.3%; in assay [5], 87.8%; in assay [6], 97.8%. Also, the growth in [7] was 88.4%; in [8], 84.3%; in [9], 81.1%; in [10], 73.6%; in assay [11] it was 74.3%; in assay [12], 82.4%. Also, the growth in assay [13] was 80.2%; in assay [14], 89.9%; in assay [15], 83.6%; in assay [16], 82.4%; in assay [17], 94.9%; in assay [18], 74.9%.

On to `CCCCNCC(=O)Nc1ccc(C(=O)OCC)cc1`, for which the growth was 87% in assay [1]; 94% in assay [2]; 104% in assay [3]; 109% in assay [4]; 114% in [5]; 105% in [6]. For the same molecule, the growth in [7] is 105%; in [8] it was 113%; in assay [9], 108%; in assay [10] it was 107%; in assay [11], 96.8%; in assay [12], 92.5%. Also, the growth was 105% in assay [13]; 105% in assay [14]; 98.4% in assay [15]; 86.4% in assay [16]; 100% in [17]; 103% in assay [18].

Take `CCCCCCCC/C=C\CCCCCCCC(=O)Oc1cccc2cccnc12`: the growth in assay [1] was 45.9%; in assay [2] it was 297%; in [3], 89.7%; in assay [4], 104%; in assay [5], 128%; in assay [6], 112%. In addition, the growth in assay [7] is 85.4%; in assay [8], -2.34% (active); in assay [9], 138%; in assay [10] it was 99.1%; in [11] it was 54.6%; in assay [12], 65.6%. Besides, the growth is 82.9% in [13]; 59.4% in assay [14]; 89.4% in assay [15]; 32.2% in assay [16]; 106% in assay [17]; 104% in assay [18].

For the molecule `CCCCCCNC(=O)c1cc(NCc2cc(O)ccc2O)ccc1O`, the growth in assay [1] was 7.38% (active); in [2] it was -12.3% (active); in assay [3] it was 30.9%; in [4] it was 77.5%; in assay [5] it was 66.5%; in assay [6], 74.5%. Further, the growth in [7] was 70.7%; in [8], 27.4%; in assay [9], 70.5%; in assay [10], 59.2%; in [11] it was 21.3%; in [12], 22.4%. Also, the growth in [13] was 71.5%; in assay [14] it was 76.8%; in [15], 54.9%; in assay [16], 75%; in assay [17], 105%; in assay [18], 69.1%.
